# ± gives the standard deviation of the averaged measurements.
# Experiments:
# [1] = compound: CC(C)c1cccc(C(C)C)c1N1C(=O)c2ccc(O)cc2C1=O; assay: reporter fold induction vs vehicle; higher = higher reporter activity
# Method in brief: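 Values give reporter activity as fold induction compared with vehicle, averaged across replicates where available. The multiplexed cellular reporter system carried 48 cis and 25 trans constructs, and ToxCast Phase II chemicals were run at 8 concentrations from 0.091 to 200 µM.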
# [2] = compound: CC(C)c1cccc(C(C)C)c1N1C(=O)c2ccc(O)cc2C1=O; assay: BioMAP readout fold decrease vs vehicle (vehicle/treated); higher = stronger decrease of the readout vs vehicle (values <1 mean increase)
# Protocol: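 BioSeek BioMAP human primary cell (co-)culture systems (3C, 4H, LPS, SAg, BE3C, CASM3C, hDFCGF, KF3CT) treated with 5HPP-33 at 1.48, 4.44, 13.3 and 40 µM. Read-outs are protein levels by ELISA, proliferation and SRB total protein. Duplicate rows per assay are averaged as replicates. Tested in ToxCast Phase II for this study; exposure time not stated.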
# 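Wherever BioMAP readout fold decrease vs vehicle (vehicle/treated) is given: Co-cultures of keratinocytes, bronchial epithelial and smooth muscle cells, fibroblasts, HUVECs and PBMCs under stimuli like LPS, TNF-α, IFN-γ, IL-1β, TGF-β or EGF, SRB reflecting cytotoxicity.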
target,measurement,setting,value
FoxA2_CIS,reporter fold induction,[1]; 0.091 µM,1.02
same,reporter fold induction,[1]; 0.274 µM,0.959
same,reporter fold induction,[1]; 0.823 µM,1.04
same,reporter fold induction,[1]; 2.469 µM,0.939
same,reporter fold induction,[1]; 7.407 µM,1.05
same,reporter fold induction,[1]; 22.22 µM,0.978
same,reporter fold induction,[1]; 66.67 µM,1.28
same,reporter fold induction,[1]; 200 µM,1.32
ISRE_CIS,reporter fold induction,[1]; 0.091 µM,1.23
same,reporter fold induction,[1]; 0.274 µM,0.874
same,reporter fold induction,[1]; 0.823 µM,1.04
same,reporter fold induction,[1]; 2.469 µM,0.962
same,reporter fold induction,[1]; 7.407 µM,0.9
same,reporter fold induction,[1]; 22.22 µM,0.883
same,reporter fold induction,[1]; 66.67 µM,0.605
same,reporter fold induction,[1]; 200 µM,0.362
3C_SRB,BioMAP readout fold decrease,[2]; 1.48 µM,0.983 ± 0.018
same,BioMAP readout fold decrease,[2]; 4.44 µM,1.13 ± 0.012
same,BioMAP readout fold decrease,[2]; 13.3 µM,1.46 ± 0.018
same,BioMAP readout fold decrease,[2]; 40 µM,2.09 ± 0.16
SAg_CD40,BioMAP readout fold decrease,[2]; 1.48 µM,1.164 ± 0.003
same,BioMAP readout fold decrease,[2]; 4.44 µM,1.39 ± 0.092
same,BioMAP readout fold decrease,[2]; 13.3 µM,1.94 ± 0.027
same,BioMAP readout fold decrease,[2]; 40 µM,5.89 ± 0.36
CASM3C_MCSF,BioMAP readout fold decrease,[2]; 1.48 µM,1.06 ± 0.033
same,BioMAP readout fold decrease,[2]; 4.44 µM,1.14 ± 0.044
same,BioMAP readout fold decrease,[2]; 13.3 µM,1.03 ± 0.035
same,BioMAP readout fold decrease,[2]; 40 µM,2.01 ± 0.034
hDFCGF_CollagenIII,BioMAP readout fold decrease,[2]; 1.48 µM,1.123 ± 0.0039
same,BioMAP readout fold decrease,[2]; 4.44 µM,1.19 ± 0.025
same,BioMAP readout fold decrease,[2]; 13.3 µM,1.04 ± 0.012
same,BioMAP readout fold decrease,[2]; 40 µM,1.49 ± 0.13
SAg_Proliferation,BioMAP readout fold decrease,[2]; 1.48 µM,1.22 ± 0.15
same,BioMAP readout fold decrease,[2]; 4.44 µM,1.7 ± 0.1
same,BioMAP readout fold decrease,[2]; 13.3 µM,1.76 ± 0.053
same,BioMAP readout fold decrease,[2]; 40 µM,10.3 ± 0.41
hDFCGF_VCAM1,BioMAP readout fold decrease,[2]; 1.48 µM,1.18 ± 0.2
same,BioMAP readout fold decrease,[2]; 4.44 µM,1.32 ± 0.063
same,BioMAP readout fold decrease,[2]; 13.3 µM,2.03 ± 0.15
same,BioMAP readout fold decrease,[2]; 40 µM,4.4 ± 0.3
M_61_CIS,reporter fold induction,[1]; 0.091 µM,0.997
same,reporter fold induction,[1]; 0.274 µM,0.997
same,reporter fold induction,[1]; 0.823 µM,1.01
same,reporter fold induction,[1]; 2.469 µM,0.995
same,reporter fold induction,[1]; 7.407 µM,1.02
same,reporter fold induction,[1]; 22.22 µM,1.02
same,reporter fold induction,[1]; 66.67 µM,0.98
same,reporter fold induction,[1]; 200 µM,1.09
BE3C_MIG,BioMAP readout fold decrease,[2]; 1.48 µM,0.992 ± 0.016
same,BioMAP readout fold decrease,[2]; 4.44 µM,1 ± 0.021
same,BioMAP readout fold decrease,[2]; 13.3 µM,1.036 ± 0.0018
same,BioMAP readout fold decrease,[2]; 40 µM,1.36 ± 0.19
SAg_CD69,BioMAP readout fold decrease,[2]; 1.48 µM,1.13 ± 0.076
same,BioMAP readout fold decrease,[2]; 4.44 µM,1.24 ± 0.035
same,BioMAP readout fold decrease,[2]; 13.3 µM,1.52 ± 0.077
same,BioMAP readout fold decrease,[2]; 40 µM,3.2 ± 0.15
SAg_SRB,BioMAP readout fold decrease,[2]; 1.48 µM,0.9638 ± 0.0049
same,BioMAP readout fold decrease,[2]; 4.44 µM,1.1 ± 0.021
same,BioMAP readout fold decrease,[2]; 13.3 µM,1.299 ± 0.011
same,BioMAP readout fold decrease,[2]; 40 µM,1.9 ± 0.097
SAg_MIG,BioMAP readout fold decrease,[2]; 1.48 µM,1.05 ± 0.017
same,BioMAP readout fold decrease,[2]; 4.44 µM,1.04 ± 0.012
same,BioMAP readout fold decrease,[2]; 13.3 µM,1.07 ± 0.034
same,BioMAP readout fold decrease,[2]; 40 µM,7.73 ± 1.1
LPS_SRB,BioMAP readout fold decrease,[2]; 1.48 µM,0.935 ± 0.012
same,BioMAP readout fold decrease,[2]; 4.44 µM,1.032 ± 0.0086
same,BioMAP readout fold decrease,[2]; 13.3 µM,1.277 ± 0.0063
same,BioMAP readout fold decrease,[2]; 40 µM,1.87 ± 0.066
LPS_IL1a,BioMAP readout fold decrease,[2]; 1.48 µM,0.781 ± 0.039
same,BioMAP readout fold decrease,[2]; 4.44 µM,0.8356 ± 0.0034
same,BioMAP readout fold decrease,[2]; 13.3 µM,0.965 ± 0.057
same,BioMAP readout fold decrease,[2]; 40 µM,1.56 ± 0.039
hDFCGF_SRB,BioMAP readout fold decrease,[2]; 1.48 µM,1 ± 0.034
same,BioMAP readout fold decrease,[2]; 4.44 µM,0.959 ± 0.0096
same,BioMAP readout fold decrease,[2]; 13.3 µM,1.19 ± 0.017
same,BioMAP readout fold decrease,[2]; 40 µM,2.06 ± 0.21
3C_Thrombomodulin,BioMAP readout fold decrease,[2]; 1.48 µM,1.06 ± 0.032
same,BioMAP readout fold decrease,[2]; 4.44 µM,0.9983 ± 0.0097
same,BioMAP readout fold decrease,[2]; 13.3 µM,0.939 ± 0.01
same,BioMAP readout fold decrease,[2]; 40 µM,0.984 ± 0.054
3C_Eselectin,BioMAP readout fold decrease,[2]; 1.48 µM,1.04 ± 0.051
same,BioMAP readout fold decrease,[2]; 4.44 µM,1.056 ± 0.0015
same,BioMAP readout fold decrease,[2]; 13.3 µM,0.99 ± 0.023
same,BioMAP readout fold decrease,[2]; 40 µM,1.39 ± 0.034
CASM3C_VCAM1,BioMAP readout fold decrease,[2]; 1.48 µM,1.05 ± 0.029
same,BioMAP readout fold decrease,[2]; 4.44 µM,1.0767 ± 0.00049
same,BioMAP readout fold decrease,[2]; 13.3 µM,1.19 ± 0.023
same,BioMAP readout fold decrease,[2]; 40 µM,1.55 ± 0.021
BE3C_uPAR,BioMAP readout fold decrease,[2]; 1.48 µM,1.02 ± 0.013
same,BioMAP readout fold decrease,[2]; 4.44 µM,1.0603 ± 0.00083
same,BioMAP readout fold decrease,[2]; 13.3 µM,1.1 ± 0.012
same,BioMAP readout fold decrease,[2]; 40 µM,1.26 ± 0.022
